Rows were chosen to be rich in hits. Some 0.75% of all compounds tested hit in one or more screens of this group.
C1s block: blocks human complement C1s protease activity. P09871. purified C1s, fluorogenic AMC substrate, pooled mixtures. mean inhibition % of two 10-compound mixtures (hits give high values), % at 5 µM (by protocol). hit rate 0.16% among 62,000;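 active means inhibition above 20% in each of the two 10-compound mixture wells holding the compound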
FXIIa inh mix: factor XIIa (human) inhibition, mixture screen; inhibition, % at 5 µM; purified FXIIa, fluorogenic substrate, pooled mixtures; P00748; hit rate 0.2% among 62,000
FXIa inh mix: inhibitors of human coagulation factor XIa, pooled mixtures | P03951 | purified FXIa, fluorogenic substrate | inhibition, % at 5 µM | hit rate 0.19% among 62,000 | AID 680;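 further: each value is inhibition by a whole ten-compound pool holding the compound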
mHtt clearance: compounds clearing mutant huntingtin protein; HeLa Exon1htt(103Q)mCFP, aggregate imaging; zero = plate's median compound well; inhibition, % at 1.5 µM; hit rate 0.42% among 47,000; AID 853;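 active means inhibition of aggregate fluorescence above about 70%, also judged a hit by eye on the cell image, limit read from the data, passing the limit was not always enough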;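 further: cells exposed to compound for three days before fixation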
WNV protease inh: inhibitors of West Nile virus NS2B-NS3 protease | z-score (concentration not given with the values) | WNV NS2B-NS3 protease, fluorogenic substrate Ex360/Em465; hits give low values | P06935 | hit rate 0.18% among 65,000; in the data active means z-score below about -3
Target sequence (P06935 1371-1501 limits assumed): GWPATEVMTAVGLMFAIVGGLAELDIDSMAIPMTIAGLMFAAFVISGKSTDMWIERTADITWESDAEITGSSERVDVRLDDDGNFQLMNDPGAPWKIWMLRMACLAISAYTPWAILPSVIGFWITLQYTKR
Target sequence (P06935 1502-1679 limits assumed): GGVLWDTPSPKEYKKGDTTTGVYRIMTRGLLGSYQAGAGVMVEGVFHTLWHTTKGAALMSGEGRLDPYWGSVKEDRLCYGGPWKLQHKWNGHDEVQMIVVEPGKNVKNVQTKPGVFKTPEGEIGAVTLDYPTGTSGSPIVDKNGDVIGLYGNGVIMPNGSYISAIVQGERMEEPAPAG
CatG inh: blocks human cathepsin G enzyme activity. hit rate 0.2% among 62,000. P08311. purified enzyme, AMC-tetrapeptide fluorescence, pooled mixtures. inhibition, % at 5 µM (by protocol);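 active means inhibition above 20% in each of the two mixture wells holding the compound; inactive means inhibition of 20% or less in either well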
Target sequence (P08311 21-244 limits assumed): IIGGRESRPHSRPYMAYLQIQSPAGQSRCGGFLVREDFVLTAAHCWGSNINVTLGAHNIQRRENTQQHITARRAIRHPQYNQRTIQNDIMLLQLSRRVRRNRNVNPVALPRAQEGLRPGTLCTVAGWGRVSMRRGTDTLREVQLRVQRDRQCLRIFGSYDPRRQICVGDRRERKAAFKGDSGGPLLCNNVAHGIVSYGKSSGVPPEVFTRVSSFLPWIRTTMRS
A number is an active result. Unless noted, no stated cut-off is given here; in the data, active means inhibition above about 20% (passing the limit was not always enough); inactive means the rest.

Screening CC1CCN(Cc2nc3c(c(=O)n(C)c(=O)n3C)n2CCN2CCOCC2)CC1 returned C1s block inactive, FXIIa inh mix inactive, FXIa inh mix inactive, WNV protease inh inactive and CatG inh inactive.
COc1ccc(CNC(=O)c2cc(-c3ccccc3OC)on2)cc1 was read as C1s block inactive, FXIIa inh mix inactive, FXIa inh mix inactive, mHtt clearance inactive, WNV protease inh inactive and CatG inh inactive.
Screening Cc1nnc(N2CCN(c3ccccc3)CC2)c2nn(-c3ccccc3F)c(C)c12 returned mHtt clearance inactive.
For COc1ccccc1OCCSc1nc(N)cc(N)n1 the results were mHtt clearance inactive.
Screening COC(=O)CSc1nnc(CNC(=O)Cc2ccccc2)n1C returned C1s block inactive, FXIIa inh mix inactive, FXIa inh mix 26, mHtt clearance inactive, WNV protease inh inactive and CatG inh inactive.
Screening O=C(NCc1ccco1)C(Cc1ccccc1)N1C(=O)c2ccccc2C1=O (configuration not stated) returned C1s block inactive, FXIIa inh mix inactive, FXIa inh mix 26, WNV protease inh inactive and CatG inh inactive.
Screening Cc1ccc2nc(C(F)OC(F)(F)F)[nH]c2c1 (configuration not stated) returned C1s block inactive, FXIIa inh mix inactive, FXIa inh mix inactive, mHtt clearance 73, WNV protease inh inactive and CatG inh inactive.
Screening O=c1oc(-c2cccc(S(=O)(=O)N3CCOCC3)c2)nc2ccccc12 returned C1s block inactive, FXIIa inh mix inactive, FXIa inh mix inactive, WNV protease inh inactive and CatG inh 49.
Nc1cc(N)nc(SCCOc2ccccc2F)n1 was read as C1s block inactive, FXIIa inh mix inactive, FXIa inh mix 77, WNV protease inh inactive and CatG inh inactive.
For c1ccc(Nc2ncnc3c2oc2ccccc23)cc1 the results were C1s block inactive, FXIIa inh mix inactive, FXIa inh mix inactive, mHtt clearance 72, WNV protease inh inactive and CatG inh inactive.
Screening CC(C(=O)Nc1nccs1)N1C(=O)C2CC=CCC2C1=O (configuration not stated) returned C1s block inactive, FXIIa inh mix inactive, FXIa inh mix inactive, mHtt clearance inactive, WNV protease inh inactive and CatG inh inactive.
`CC(C)(C)c1ccccc1NC(=O)c1cccnc1` gave C1s block inactive, FXIIa inh mix inactive, FXIa inh mix inactive, mHtt clearance inactive, WNV protease inh inactive and CatG inh inactive.
CC(NS(=O)(=O)c1ccc(Cl)cc1)C(c1cccs1)N1CCN(C)CC1 (configuration not stated) was read as mHtt clearance 77 and WNV protease inh inactive.
For COc1ccccc1N1CCN(C(=O)CSc2nc(-c3ccccc3)cc(=O)[nH]2)CC1 the results were C1s block inactive, FXIIa inh mix inactive, FXIa inh mix inactive, WNV protease inh inactive and CatG inh inactive.
Screening COc1ccc(C(=O)CSc2nnc(-c3ccc(C)cc3)o2)cc1 returned C1s block inactive, FXIIa inh mix inactive, FXIa inh mix inactive, mHtt clearance inactive, WNV protease inh -4.1 and CatG inh inactive.
CC(=O)N1CN(Cc2ccccn2)Cc2c1sc1c2CCCC1 was read as C1s block inactive, FXIIa inh mix inactive, FXIa inh mix inactive, mHtt clearance 83, WNV protease inh inactive and CatG inh inactive.
`O=C(c1ccco1)N(CCCN1CCOCC1)c1nc(-c2ccc(F)cc2)cs1` gave C1s block inactive, FXIIa inh mix inactive, FXIa inh mix inactive, mHtt clearance inactive, WNV protease inh inactive and CatG inh inactive.
`Cc1ccc2[nH]c(=O)c(C(c3nnnn3CC3CCCO3)N3CCCc4ccccc43)cc2c1` (configuration not stated) gave C1s block inactive, FXIIa inh mix inactive, FXIa inh mix inactive, mHtt clearance inactive, WNV protease inh inactive and CatG inh inactive.
For OC12CCCCC1C(c1ccc3c(c1)OCO3)N(Cc1ccccc1F)CC2 (configuration not stated) the results were C1s block inactive, FXIIa inh mix inactive, FXIa inh mix inactive, mHtt clearance 73, WNV protease inh inactive and CatG inh inactive.
Screening COc1cccc(N2C(=O)N(c3ccccc3)C3CS(=O)(=O)CC32)c1 (configuration not stated) returned C1s block inactive, FXIIa inh mix inactive, FXIa inh mix inactive, WNV protease inh inactive and CatG inh inactive.
`CC1CCN(C(=O)CSc2ccc3nnc(-c4ccccc4)n3n2)CC1` gave C1s block inactive, FXIIa inh mix inactive, FXIa inh mix inactive, WNV protease inh inactive and CatG inh inactive.
Screening COc1ccc(N=CC2=C(Nc3ccc(OC)cc3)c3c(C)nn(-c4ccccn4)c3CC2)cc1 returned mHtt clearance inactive.
For CCC(Sc1nnnn1-c1ccccc1)C(=O)NC(C)c1ccccc1 (configuration not stated) the results were C1s block inactive, FXIIa inh mix inactive, FXIa inh mix inactive, mHtt clearance 71, WNV protease inh inactive and CatG inh inactive.
For c1ccc2oc(-c3ccc(Nc4nc(N5CCCCC5)nc(N5CCOCC5)n4)cc3)nc2c1 the results were mHtt clearance inactive.
Screening COC(=O)c1ccccc1NC(=O)c1cc2sccc2n1C returned C1s block inactive, FXIIa inh mix inactive, FXIa inh mix inactive, WNV protease inh inactive and CatG inh 31.
CCn1c(SCC(=O)N2CCOCC2)nnc1-c1cccs1 was read as C1s block inactive, FXIIa inh mix inactive, FXIa inh mix 21, WNV protease inh inactive and CatG inh inactive.
Screening CCOn1c(=O)c(-c2cc3ccccc3o2)[n+]([O-])c2ccccc21 returned C1s block inactive, FXIIa inh mix inactive, FXIa inh mix 24, WNV protease inh inactive and CatG inh inactive.
`Cc1cc(C)nc(/N=C/c2c(O)n(C)c(=O)n(C)c2=O)n1` gave C1s block inactive, FXIIa inh mix inactive, FXIa inh mix inactive, WNV protease inh inactive and CatG inh inactive.
COc1ccc(Cl)cc1NC(=O)CCN1CCN(C)CC1 was read as mHtt clearance inactive.
For COc1ccc(Cl)cc1NC(=O)CCN1CCN(c2ccccc2C)CC1 the results were C1s block 67, FXIIa inh mix inactive, FXIa inh mix inactive, mHtt clearance inactive, WNV protease inh inactive and CatG inh inactive.
CCOC(=O)c1cn2c3c(c(F)c(F)cc3c1=O)SC(N1CCOCC1)=N2 was read as mHtt clearance inactive.
For O=C(NCc1ccc(F)cc1)c1cnn2ccccc12 the results were mHtt clearance 75.
For CCCCC(=O)Nc1ccc(NC(=O)c2cccnc2)cn1 the results were C1s block 21, FXIIa inh mix inactive, FXIa inh mix inactive, WNV protease inh inactive and CatG inh inactive.
CC(=O)N1CN(CCCn2ccnc2)Cc2c1sc1c2CCCC1 was read as C1s block inactive, FXIIa inh mix inactive, FXIa inh mix inactive, WNV protease inh inactive and CatG inh inactive.

Screens from PubChem BioAssay.
